# Measured values taken from paper PMC5540273 (PLoS ONE, 2017).
# Values joined by “and” are separate entries in the source; they are usually repeats but may differ in a detail not shown here. Equal values may be shown once. Read-outs that look alike come from different tables or passages of the source.
# Key:
# [1] = tested on: EPHA3; conditions: concentration: 1 μM, replicates: in singlicate, n = 1
# [2] = tested on: EPHA4; conditions: concentration: 1 μM, replicates: in singlicate, n = 1
# [3] = tested on: EPHA5; conditions: concentration: 1 μM, replicates: in singlicate; n = 1
# [4] = tested on: EPHA6; conditions: concentration: 1 μM, replicates: in singlicate, n = 1
# [5] = tested on: EPHA7; conditions: concentration: 1 μM, replicates: in singlicate, n = 1
# [6] = tested on: EPHA8; conditions: concentration: 1 μM, replicates: in singlicate, n = 1
# [7] = tested on: EPHB1; conditions: concentration: 1 μM, replicates: in singlicate, n = 1
# [8] = tested on: EPHB2; conditions: concentration: 1 μM, replicates: in singlicate; n = 1
# [9] = tested on: EPHB3; conditions: concentration: 1 μM, replicates: in singlicate, n = 1
# [10] = tested on: EPHB4; conditions: concentration: 1 μM, replicates: in singlicate, n = 1
# [11] = tested on: EPHB6; conditions: concentration: 1 μM, replicates: in singlicate, n = 1
# [12] = tested on: ERBB2; conditions: concentration: 1 μM, replicates: in singlicate, n = 1
# [13] = tested on: ERBB3; conditions: concentration: 1 μM, replicates: in singlicate, n = 1
# [14] = tested on: ERBB4; conditions: concentration: 1 μM, replicates: in singlicate, n = 1
# [15] = tested on: T1, ERK1; conditions: concentration: 1 μM, replicates: in singlicate, n = 1
# T1 construct: gene MAPK3
# [16] = tested on: T2, ERK2; conditions: concentration: 1 μM, replicates: in singlicate; n = 1
# T2 construct: gene MAPK1
# [17] = tested on: T3, ERK3; conditions: concentration: 1 μM, replicates: in singlicate, n = 1
# T3 construct: gene MAPK6
# [18] = tested on: T4, ERK4; conditions: concentration: 1 μM, replicates: in singlicate, n = 1
# T4 construct: gene MAPK4
# [19] = tested on: T5, ERK5; conditions: concentration: 1 μM, replicates: in singlicate; n = 1
# T5 construct: gene MAPK7
# [20] = tested on: T6, ERK8; conditions: concentration: 1 μM, replicates: in singlicate, n = 1
# T6 construct: gene MAPK15
# 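Note: KINOMEscan kinase panel screen.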
smiles,measurement,setting,value
COc1cc2ncn(-c3cc(OCc4sccc4Cl)c(C(N)=O)s3)c2cc1OC [GSK448459],%Inh,[1],0%
same,%Inh,[2],0%
same,%Inh,[3],0%
same,%Inh,[4],2%
same,%Inh,[5],0%
same,%Inh,[6],11%
same,%Inh,[7],3%
same,%Inh,[8],9%
same,%Inh,[9],6%
same,%Inh,[10],0%
same,%Inh,[11],28%
same,%Inh,[12],44%
same,%Inh,[13],0%
same,%Inh,[14],31%
same,%Inh,[15],0%
same,%Inh,[16],0%
same,%Inh,[17],8%
same,%Inh,[18],0%
same,%Inh,[19],0%
same,%Inh,[20],20%
COc1cc2c(cc1OC[C@@H](O)CO)ncc1c3ccc(C#N)cc3[nH]c21,%Inh,[1],0%
same,%Inh,[2],8%
same,%Inh,[3],11%
same,%Inh,[4],10%
same,%Inh,[5],0%
same,%Inh,[6],0%
same,%Inh,[7],0%
same,%Inh,[8],0%
same,%Inh,[9],14%
same,%Inh,[10],4%
same,%Inh,[11],44%
same,%Inh,[12],22%
same,%Inh,[13],2%
same,%Inh,[14],0%
same,%Inh,[15],0%
same,%Inh,[16],15%
same,%Inh,[17],0%
same,%Inh,[18],7%
same,%Inh,[19],0%
same,%Inh,[20],33%
Cc1cccc(Cn2ccn3c(=O)cc(N4CCOCC4)nc23)c1 [GSK2297542],%Inh,[1],12%
same,%Inh,[2],10%
same,%Inh,[3],0%
same,%Inh,[4],9%
same,%Inh,[5],0%
same,%Inh,[6],19%
same,%Inh,[7],23%
same,%Inh,[8],0%
same,%Inh,[9],13%
same,%Inh,[10],15%
same,%Inh,[11],24%
same,%Inh,[12],1%
same,%Inh,[13],0%
same,%Inh,[14],27%
same,%Inh,[15],20%
same,%Inh,[16],5%
same,%Inh,[17],27%
same,%Inh,[18],32%
same,%Inh,[19],0%
same,%Inh,[20],0%
COc1cc2c(cc1OCCN1CCN(C)CC1)ncc1c3ccc(C#N)cc3[nH]c21,%Inh,[1],18%
same,%Inh,[2],1%
same,%Inh,[3],0%
same,%Inh,[4],0%
same,%Inh,[5],0%
same,%Inh,[6],0%
same,%Inh,[7],10%
same,%Inh,[8],0%
same,%Inh,[9],2%
same,%Inh,[10],0%
same,%Inh,[11],53%
same,%Inh,[12],43%
same,%Inh,[13],4%
same,%Inh,[14],29%
same,%Inh,[15],0%
same,%Inh,[16],12%
same,%Inh,[17],0%
same,%Inh,[18],10%
same,%Inh,[19],22%
same,%Inh,[20],0%
NCCNS(=O)(=O)c1ccc(-c2ccnc3[nH]ccc23)cc1 [GSK977617],%Inh,[1]; 1 µM,52% and 31%
same,%Inh,[2]; 1 µM,6% and 0%
same,%Inh,[3],0%
same,%Inh,[4]; 1 µM,5% and 0%
same,%Inh,[5]; 1 µM,16% and 15%
same,%Inh,[6]; 1 µM,13% and 16%
same,%Inh,[7]; 1 µM,23% and 15%
same,%Inh,[8],0%
same,%Inh,[9]; 1 µM,11% and 0%
same,%Inh,[10]; 1 µM,11% and 1%
same,%Inh,[11]; 1 µM,13% and 24%
same,%Inh,[12]; 1 µM,37% and 0%
same,%Inh,[13]; 1 µM,3% and 0%
same,%Inh,[14]; 1 µM,47% and 0%
same,%Inh,[15]; 1 µM,8% and 0%
same,%Inh,[16],0%
same,%Inh,[17]; 1 µM,12% and 17%
same,%Inh,[18]; 1 µM,3% and 25%
same,%Inh,[19],0%
same,%Inh,[20]; 1 µM,46% and 17%
Fc1ccc(-c2ncn(CCCN3CCOCC3)c2-c2cccnc2)cc1 [SB-211743],%Inh,[1],1%
same,%Inh,[2],0%
same,%Inh,[3],11%
same,%Inh,[4],0%
same,%Inh,[5],0%
same,%Inh,[6],3%
same,%Inh,[7],20%
same,%Inh,[8],0%
same,%Inh,[9],0%
same,%Inh,[10],0%
same,%Inh,[11],0%
same,%Inh,[12],0%
same,%Inh,[13],0%
same,%Inh,[14],0%
same,%Inh,[15],0%
same,%Inh,[16],8%
same,%Inh,[17],0%
same,%Inh,[18],0%
same,%Inh,[19],0%
same,%Inh,[20],29%
COc1ccc(Nc2nccc(N3CCC(NC(=O)Nc4cc(C)ccc4C)C3)n2)cc1 (centres unmarked) [GSK1379741],%Inh,[1],0%
same,%Inh,[2],12%
same,%Inh,[3],0%
same,%Inh,[4],0%
same,%Inh,[5],5%
same,%Inh,[6],2%
same,%Inh,[7],14%
same,%Inh,[8],27%
same,%Inh,[9],8%
same,%Inh,[10],9%
same,%Inh,[11],0%
same,%Inh,[12],6%
same,%Inh,[13],0%
same,%Inh,[14],52%
same,%Inh,[15],0%
same,%Inh,[16],0%
same,%Inh,[17],0%
same,%Inh,[18],1%
same,%Inh,[19],0%
same,%Inh,[20],0%
